The whole screen tested about 320,000 compounds, of which about 8,000 (2.5%) were called active. Rule as the data show it: active = activation above about 47%; inactive = the rest. What follows is part of a selection rich in actives, with near analogues and random picks from the rest.
Molecular target: Aryl hydrocarbon receptor (Homo sapiens) (UniProt P35869)
Assay: AHR activators, primary screen, cell-based, luminescence, luciferase reporter, human (AID 2796);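 also: 0% = vehicle wells and 100% = reference agonist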
Conditions: AHR-responsive luciferase reporter cells, at 5 µM, stronger effect = higher value

Sequence of Aryl hydrocarbon receptor (Homo sapiens) (P35869 whole entry, looked up): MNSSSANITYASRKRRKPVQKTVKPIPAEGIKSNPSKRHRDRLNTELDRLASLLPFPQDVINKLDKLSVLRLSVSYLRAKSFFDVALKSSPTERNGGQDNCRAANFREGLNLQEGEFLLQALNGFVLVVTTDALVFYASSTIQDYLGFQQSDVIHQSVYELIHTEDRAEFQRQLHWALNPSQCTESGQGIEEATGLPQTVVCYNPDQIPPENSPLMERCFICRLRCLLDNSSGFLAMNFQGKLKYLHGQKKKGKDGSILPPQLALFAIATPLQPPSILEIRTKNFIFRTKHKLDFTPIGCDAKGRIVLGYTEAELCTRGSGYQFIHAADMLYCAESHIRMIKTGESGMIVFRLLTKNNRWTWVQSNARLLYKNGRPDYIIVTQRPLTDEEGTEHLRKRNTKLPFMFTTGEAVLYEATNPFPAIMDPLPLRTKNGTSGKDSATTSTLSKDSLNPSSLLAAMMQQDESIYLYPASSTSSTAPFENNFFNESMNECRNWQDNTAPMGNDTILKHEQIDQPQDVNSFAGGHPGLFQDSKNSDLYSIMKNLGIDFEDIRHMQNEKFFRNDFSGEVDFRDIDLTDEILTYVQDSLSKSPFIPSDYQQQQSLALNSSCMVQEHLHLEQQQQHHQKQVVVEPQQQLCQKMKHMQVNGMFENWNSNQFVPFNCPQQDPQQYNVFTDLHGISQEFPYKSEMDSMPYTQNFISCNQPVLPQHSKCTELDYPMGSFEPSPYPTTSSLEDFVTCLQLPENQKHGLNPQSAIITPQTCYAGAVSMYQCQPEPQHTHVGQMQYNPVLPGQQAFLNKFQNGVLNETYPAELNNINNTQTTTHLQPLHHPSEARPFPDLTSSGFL

activation, inactive:
COc1ccc(C(=O)N/N=C(\C)CC(=O)Nc2ccc(Cl)cn2)cc1 13.8%, Cc1nnc(C)c2c(C)n(N)c(C)c12 -0.81%, Cc1cccc[n+]1CC(=O)c1ccccc1 1.77%, CC(C)CNS(=O)(=O)c1ccc(C(=O)Nc2ccc3c(c2)OCO3)cc1 9.22%, COc1cc(/C=C2/C(=O)ON=C2C)ccc1OCc1ccccc1F 0.62%, CCOc1ccc(S(=O)(=O)Nc2cccc(C(=O)NCC3(N4CCCCC4)CCCCC3)c2)cc1 -2.77%, O=C1OC[C@@H]2CCCN2C(=O)[C@H](CC(=O)N(CCO)Cc2ccccc2)C/C=C\CC[C@@H]1Cc1ccc(F)cc1 -2.45%, Nc1nc(O)c(CC(=O)O)s1 1.52%, COc1ccccc1NC(=O)Nc1nc(CC(=O)Nc2ccccc2F)cs1 25%, O=C(Nc1ccccc1C(=O)NCCCn1ccnc1)c1ccc(Cl)cc1Cl 20.3%, Cc1ccnc(N2CCCC(C(=O)NC3CC3)C2)n1 (stereo unspecified) 1.42%, CC(=O)N[C@@H](C)C(=O)N1CCC(n2nccc2NC(=O)CCCc2ccccc2)CC1 1.83%, COc1ccccc1C(=O)N(Cc1ccc(C)o1)C1CCS(=O)(=O)C1 (stereo unspecified) -1.67%, COCCN(C(=O)c1ccccc1F)c1c(N)n(Cc2ccccc2)c(=O)[nH]c1=O 0.27%, CCOC(=O)C1CN(S(=O)(=O)c2ccc(OC)cc2)c2cc(Cl)ccc2O1 (stereo unspecified) 1.38%, Cc1ccc(F)cc1NC(=O)CSCc1c(C)noc1C -0.17%, Cc1nc2c(c(C)nn2-c2ccccc2)c(C)c1C 45.6%, Cc1cccc(/C=N/NC(=O)CNc2cccc3ccccc23)n1 46%, FC(F)(F)C1CCCN(c2nsc3ccccc23)C1 (stereo unspecified) 16.6%, CCN(C(=O)Cc1nc(N)n[nH]1)C1(C(=O)Nc2ccccc2)CCCCC1 1.44%, CC(Sc1nnc(COc2ccccc2)n1-c1ccccc1)C(=O)O (stereo unspecified) -2.4%, CC(OC(=O)CN1C(=O)c2ccccc2C1=O)C(=O)c1ccccc1 (stereo unspecified) 0.4%, CCCCNC(=O)C1(c2ccc(OC)cc2)CCOCC1 0.03%, O=C(NC(=S)N1CCN(Cc2ccccc2)CC1)c1ccccc1 2.61%, CC(=O)c1ccc(NC(=O)Nc2ccc([N+](=O)[O-])cc2C)cc1 -4.23%, CC(C)(C)OC(=O)C[C@@H]1C/C=C\C[C@@H](CC(=O)N(CCO)Cc2ccccc2)C(=O)N[C@H](Cc2ccccc2)COC1=O 2.29%, CC12CCC(C(=O)N3CCN(c4ncccn4)CC3)(c3nc4ccccc4nc31)C2(C)C (stereo unspecified) 16.9%, CCN(CC(=O)NC1CCS(=O)(=O)C1)c1nc(-c2cccnc2)nc2ccccc12 (stereo unspecified) 1.86%, CCN(CC)c1ccc(/C=N/NC(=O)c2cnccn2)c(O)c1 22.4%, CCOC1CS(=O)(=O)CC1OCC (stereo unspecified) 1.87%, Cn1cccc1/C=N/NC(=O)CNc1cccc2ccccc12 5.35%, O=C1NC(c2ccccc2)CCC1(Cl)Cl (stereo unspecified) 0.32%, Cc1cccc(N(C)C(=O)c2cc3c(=O)[nH]c4ccc(C)cc4c3s2)c1 39%, COc1cc(S(=O)(=O)N2CCN=C2c2ccccc2)ccc1Cl 1.21%, N#Cc1c(N2CCCCC2)nc(N)c2c(N)nc(SCC(=O)O)cc12 6.26%, N#C/C(=C(/O)COC(=O)COc1ccc(Cl)cc1)c1nc2ccccc2[nH]1 24.9%, Cc1cccc(C)c1NC(=O)CNC(=O)c1c(C)nn(-c2ccccc2)c1C 0.83%, CCNC(=O)NNC(=O)C1CC(c2cccs2)=NO1 (stereo unspecified) 3.35%, CCOc1ccc(C2c3[nH]c4ccccc4c3CCN2Cc2cccn2-c2ncccn2)cc1 (stereo unspecified) 26.3%, Cc1cc(Nc2ccc(Br)cc2F)n2ncnc2n1 7.31%, O=C(CCNC(=O)c1ccccc1Cl)NN=Cc1ccco1 -0.2%, Cc1cc(/C=C2/NC(=O)NC2=O)c(C)n1-c1cccnc1 26.3%, N#CC1=C(N)Oc2c(ccc3cccnc23)C1c1ccncc1 (stereo unspecified) -0.63%, Cc1cccc(OCC(O)CN2CCN(CCN3C(=O)c4cccc5cccc(c45)C3=O)CC2)c1C (stereo unspecified) 1.57%, CC[n+]1cc(C)ccc1/C=C/c1ccc(N(C)C)cc1 -0.11%, O=C(CCC(=O)c1cccs1)Nc1nc2ccccc2s1 38%, COc1ccc(N(CC(=O)NC2CCCCC2)C(=O)CNC(=O)c2ccco2)c(OC)c1 0.47%, CN(CCc1ccccc1)C(=O)c1cccc(NC(=O)Cc2ccc([N+](=O)[O-])cc2)c1 -0.06%, Cc1c(NC(=O)c2cc(-c3ccc(Br)cc3)on2)c(=O)n(-c2ccccc2)n1C -3.47%, COc1ccc(-c2csc(NC(=O)COC(=O)c3ccc(Br)o3)n2)cc1 15.7%, CS(=O)(=O)c1ccc2nnn(OCC(=O)Nc3cccc(C#N)c3)c2c1 5.17%

activation, active:
C/C(=N\NC(=S)Nc1ccc(C)cc1)c1cc2ccccc2o1 70.2%, CC(=O)Nc1cccc(-c2csc(Nc3cccc(C)n3)n2)c1 61.1%, Oc1cccc2ccc(/C=C/c3ccc(Br)s3)nc12 52.2%, CN1C(=O)/C(=C\c2cc(Br)cs2)c2ccccc21 62.1%, O=C(Nn1c(-c2ccc(Cl)cc2)nc2ccccc2c1=O)c1cccnc1Cl 104%, CCCc1c(C(=O)Nc2ccc(F)cc2)cnn1-c1ccccc1 69.9%, CC(C)n1cnc2c(Nc3cccc(Cl)c3)nc(N(CCO)CCCO)nc21 95.2%, O=C(CC1Nc2ccccc2NC1=O)Nc1ccccc1NC(=O)CC1Nc2ccccc2NC1=O (stereo unspecified) 47.5%, CCOc1cc(/C=N/O)ccc1OCc1ccccc1F 50.4%, Cc1cc2oc(C(=O)Nc3c(C)n(C)n(-c4ccccc4)c3=O)c(C)c2cc1Cl 81%

Reference: PubChem BioAssay AID2796 (The Scripps Research Institute Molecular Screening Center, 2010)
